Data: the OligoGym collection

The sequences below were run against PPARGC1A (assay: pooled miR-30 sensor sort-seq; sequence = guide strand). Conditions: shRNA.
Note: reference of the scale not given here.

Sequence	sensor-assay potency score (higher = more potent)
TTTATCACTTTCATCTTCGCTG	0.495
TTCGTCGTCAAAAACAGCTTGA	-0.0941
TAGGTCTGCATAGTTAGACTTG	-0.55
TTGACAAATACTCTTCGCTTTA	-1.03
TTGTCTAGAGTCTTGGAGCTCC	0.145
TTACATTTGAATATTCTTGATT	0.253
TTGCTGTTGACAAATACTCTTC	-0.955

The sequences below were run against PPCS in the same assay as above. Conditions: shRNA.

Sequence	sensor-assay potency score (higher = more potent)
TTATCCACTATCTTCTCTTCTA	-0.111
TAAATTTCCAAAGCCTTCCGAG	-0.661
TTTTTTTGTAGTTTTCACCATC	-0.312
TCTGATAGCAATAACTTGGTTT	0.221
TTCATTGTTATCTGCAGTGGGC	-0.306
TTCTCTTCTATCTCTACGCCTT	-0.45
TAAACACAAAGGACTGTCGTGA	0.415
TTCACCATCTCTAAGAGCCCTG	-0.3
TTGATGCTGATAAATTTCCAAA	-1.35
TTTGGCACCATCTTCATTGTTA	0.148
TTGTAGTTTTCACCATCTCTAA	-1.34
TACAATAAACACAAAGGACTGT	0.367

The sequences below were run against PPEF1 in the same assay as above. Conditions: shRNA.

Sequence	sensor-assay potency score (higher = more potent)
TAGTTTTCCAACATGAAGGAAA	-0.591
TAATGCTGAAACCAAATCCTAT	-0.921
TTGTTCATCAGCATATTCGATG	-0.664
TAATCTTACCAATAACAGCTTG	-0.683
TTGTATGTGAGTGAAATTCGGC	-0.494
TATCGAGTCCACATAATCCCAT	-1.01
TTATGCAAAATTTCTTTCGTGA	0.493
TTCATCAGCATATTCGATGGAC	-0.181
TTTTCCATAGTATCCACTCTTT	-0.493
TAGTAGTTTTCTCTTGTGCTGT	-0.247
TTTTCTGTGGTCTTGAAGTTGG	-0.736
TTTTATTGTGCTTCGAGTCAGT	0.317

What follows are sequences tested against PPIA in the same assay as above. Conditions: shRNA.

Sequence	sensor-assay potency score (higher = more potent)
TTGCTGGTCTTGCCATTCCTGG	-1.6
TTTCACTTTGCCAAACACCACA	-0.879
TTCTGCTGTCTTTGGGACCTTG	-0.756
TCTTCTTGCTGGTCTTGCCATT	-1.28
TAAACTTAACTCTGCAATCCAG	-0.459
TCATCTTCAAATTTCTCCCCAT	-0.0656
TTAGGATGAAGTTCTCATCTTC	0.589
TACAGAAGGAATGATCTGGTGG	0.317
TAACCAAATCCTTTCTCTCCAG	-0.631
